Inconclusive results are not listed. Unmarked numbers belong to inactive results. Active and inactive are the calls of the source. Calls follow the shape of the full dose curve.
Each compound was assayed against Atrial natriuretic peptide receptor 1 (Homo sapiens) (UniProt P16066) (assay: Natriuretic polypeptide receptor (hNpr1) antagonism - Pilot CMLD screen (AID 1347052;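 also: cGMP level read as GloSensor luciferase luminescence after agonist stimulation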;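 as to activity change, negative = inhibition: HEK293 cells with hNpr1 stimulated by hNppA peptide at 0.1 nM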)). Details: HEK293 hNpr1 GloSensor cGMP luminescence, ANP-stimulated; series mostly up to 9.22 µM; activity change, negative = inhibition: at the top concentration.
Sequence of Atrial natriuretic peptide receptor 1 (Homo sapiens) (P16066 whole entry, looked up): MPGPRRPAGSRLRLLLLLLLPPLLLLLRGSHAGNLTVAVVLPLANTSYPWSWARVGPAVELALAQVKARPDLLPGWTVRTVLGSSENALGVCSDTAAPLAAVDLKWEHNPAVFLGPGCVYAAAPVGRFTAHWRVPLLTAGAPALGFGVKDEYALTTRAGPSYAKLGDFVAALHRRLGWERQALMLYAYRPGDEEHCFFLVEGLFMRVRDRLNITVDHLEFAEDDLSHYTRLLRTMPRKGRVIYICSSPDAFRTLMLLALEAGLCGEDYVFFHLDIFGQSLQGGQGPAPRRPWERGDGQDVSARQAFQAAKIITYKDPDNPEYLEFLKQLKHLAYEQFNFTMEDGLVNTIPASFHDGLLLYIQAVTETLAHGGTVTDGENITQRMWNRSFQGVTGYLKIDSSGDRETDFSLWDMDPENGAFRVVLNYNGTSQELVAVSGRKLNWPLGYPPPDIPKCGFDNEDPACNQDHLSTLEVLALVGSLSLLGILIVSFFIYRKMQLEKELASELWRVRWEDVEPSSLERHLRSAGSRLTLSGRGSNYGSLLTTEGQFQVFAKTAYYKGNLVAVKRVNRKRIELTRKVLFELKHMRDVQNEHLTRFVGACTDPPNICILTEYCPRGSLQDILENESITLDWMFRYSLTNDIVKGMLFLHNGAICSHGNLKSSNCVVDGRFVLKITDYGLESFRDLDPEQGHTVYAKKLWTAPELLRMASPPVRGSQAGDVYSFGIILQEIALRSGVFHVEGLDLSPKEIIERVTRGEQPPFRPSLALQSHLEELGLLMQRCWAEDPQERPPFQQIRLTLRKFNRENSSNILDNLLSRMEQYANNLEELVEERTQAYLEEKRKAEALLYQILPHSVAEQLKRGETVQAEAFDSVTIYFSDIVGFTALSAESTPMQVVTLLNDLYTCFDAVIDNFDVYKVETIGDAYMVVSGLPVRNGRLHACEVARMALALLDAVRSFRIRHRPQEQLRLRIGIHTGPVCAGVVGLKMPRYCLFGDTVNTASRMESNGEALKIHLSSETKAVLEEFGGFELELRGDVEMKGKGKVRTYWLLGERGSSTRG
In the case of C=C(C(C)=O)C(O)c1ccc(Cl)cc1 (centres undefined), the “activity change, negative = inhibition” value is reported as -15%. With COc1ccc(COC(=O)NN=C2C[C@@H](O)[C@@H](O)[C@@H]3[C@H]4C(=O)N(Cc5ccc6c(c5)OCO6)C(=O)[C@@H]4CC[C@H]23)cc1 the “activity change, negative = inhibition” value was -0.948%. COC[C@H]1O[C@@H](c2c(OC)cc(OC)cc2OC)[C@H](OC)[C@@H](OC)[C@H]1OC was tested, and the “activity change, negative = inhibition” value was 2.98%. With CC(=O)OC[C@H]1O[C@@H](ON=C(C)CCN2CCCCc3nc(C)c(C)cc32)[C@H](OC(C)=O)[C@@H](OC(C)=O)[C@H]1OC(C)=O the “activity change, negative = inhibition” value was 11.5%. With COC(=O)N1C2CC3(C)CC(=O)CC1(C)C3c1ccccc12 (centres undefined) the “activity change, negative = inhibition” value was -0.989%. For C=CCOC(=O)N[C@@H](Cc1ccccc1)C(C(=O)OC)=C(C)NCc1ccccc1, the “activity change, negative = inhibition” value was -5.02%. CCC=CCCC(OC(=O)c1ccc(Br)cc1)C1=CCCCC1=O (centres undefined) was tested, and the “activity change, negative = inhibition” value was -14.9%. With COC(=O)CC=C[C@@H](C)[C@H](NC(=O)OC)c1ccccc1Br the “activity change, negative = inhibition” value was -3.18%. In the case of CC(C)(C)Nc1oc(-c2ccccc2)nc1-c1ccc(C(F)(F)F)cc1, the “activity change, negative = inhibition” value is reported as -5.1%. With COc1cc2c(cc1OC)[C@@H]1O[C@](c3ccsc3)(C2)Oc2cc(-c3ccccc3)oc(=O)c21 the “activity change, negative = inhibition” value was 9.53%. COC(=O)C(Cc1cc(Br)c(OC)c(Br)c1O)=NO was tested, and the “activity change, negative = inhibition” value was 6.63%. In the case of CC(C)=NOCc1ccc(-c2cn([C@@H]3COC[C@@H]3O)nn2)cc1, the “activity change, negative = inhibition” value is reported as 2.99%. With COC(=O)[C@@H]1[C@@H](c2ccccc2)NC(=O)N(Cc2ccccc2)[C@@H]1C the “activity change, negative = inhibition” value was 2.01%. In the case of CCCCc1nc2c(c3c1C[C@H](C)OC3)CN(C(=O)Cc1cccs1)CC2, the “activity change, negative = inhibition” value is reported as 0.0296%. With CN1c2ccccc2[C@@]2(O)C(=O)[C@@]1(C)[C@@H]1CCC=C[C@H]12 the “activity change, negative = inhibition” value was 1.93%. For CC=CCCN1C=C(C(=O)OCC)C(c2ccccc2)NC1=O (centres undefined), the “activity change, negative = inhibition” value was -1.42%. For CCOC(=O)CN1C(=O)NC(CCc2ccccc2)C(C(C)=O)=C1C (centres undefined), the “activity change, negative = inhibition” value was -3.66%. For CC1(OC(=O)C2CCCC2)C(=O)C=C2C=C(c3ccsc3)N(c3cccc(C#N)c3)C=C2C1=O (centres undefined), the Potency was 2.66 µM (active). For CO[C@@H]1c2cc(F)ccc2C(=CCCOC(=O)CC=Cc2ccccc2)[C@H]1C, the “activity change, negative = inhibition” value was 3.34%. For CC12C=C(C=Cc3ccc(Br)cc3)C(C)(C1)C(c1ccc(Br)cc1)CC2=O (centres undefined), the “activity change, negative = inhibition” value was 2.42%. In the case of CC(=O)N1C(=O)NC(C)=C(C#N)C1c1ccccc1 (centres undefined), the “activity change, negative = inhibition” value is reported as 5.84%. In the case of C#CCNC(=O)[C@H]1C=C(OC)C(=O)C[C@H]2c3ccccc3C[C@]12C, the “activity change, negative = inhibition” value is reported as 0.523%. In the case of CCN1C(=NCCCOC(C)C)N[C@H](c2ccccc2)[C@H](C(=O)OC)[C@H]1C, the “activity change, negative = inhibition” value is reported as 4.41%. In the case of COc1ccc(-c2nc3c(c4c2C[C@H](c2ccccc2)OC4)CN(S(=O)(=O)c2ccc(C)cc2)CC3)c(C)c1, the “activity change, negative = inhibition” value is reported as 0.496%. In the case of C=C(C(C)=O)C(O)c1cccc(OC)c1 (centres undefined), the “activity change, negative = inhibition” value is reported as -4.73%. CC(CCC(=O)OC[C@H]1O[C@H](C#Cc2ccccc2)C=C[C@H]1Oc1ccc(C)cc1)=NOC[C@@H](O)[C@H]1O[C@@H]2OC(C)(C)O[C@H]2[C@@H]1O was tested, and the “activity change, negative = inhibition” value was -2.36%. With CC(C)CON=C1C[C@@H](O)[C@@H](O)[C@@H]2[C@H]3C(=O)N(C4CCCCC4)C(=O)[C@@H]3CC[C@@H]12 the “activity change, negative = inhibition” value was 22.6%. For CC(C)(C)c1nc(-c2ccccc2)oc1Nc1ccc2ccccc2c1, the “activity change, negative = inhibition” value was -27.5%. For CCN1C(=O)N[C@@H](CCc2ccccc2)[C@@H](C(=O)OC)[C@H]1C, the “activity change, negative = inhibition” value was 1.72%. With Cc1noc(C)c1S(=O)(=O)N1CCc2nc(-c3ccccc3)c3c(c2C1)CO[C@@H](C)C3 the “activity change, negative = inhibition” value was -0.244%. With CC(CCN1CCCCc2nc(C)c(C)cc21)=NO[C@@H](C)CN1CCCCc2nc(C)c(C)cc21 the “activity change, negative = inhibition” value was 7.53%. For COC(=O)[C@H]1O[C@@H](c2cc(OC)c(C)c(OC)c2O)[C@H](C)[C@@H](O)[C@@H]1C, the “activity change, negative = inhibition” value was -3.85%. In the case of CC1(OC(=O)c2cnc3ccccc3n2)C(=O)C=C2C=C(C3CC3)OC=C2C1=O (centres undefined), the “activity change, negative = inhibition” value is reported as 4.04%. For CC(=O)OC[C@H]1O[C@H](CC=NO[C@H](C)CN2CCCCc3nc(C)c(C)cc32)C=C[C@@H]1OC(C)=O, the “activity change, negative = inhibition” value was 6.51%. For CCN1C(=NCCc2c[nH]c3ccccc23)NC(c2ccccc2)C(C(=O)OC)=C1C (centres undefined), the Potency was “inactive”. In the case of COc1ccc(-c2nc3c(c4c2C[C@H](c2ccccc2)OC4)CN(C(=O)c2cccnc2)CC3)c(C)c1, the “activity change, negative = inhibition” value is reported as 1.78%. With CC(=O)C1=C(C)N(CC#C[Si](C)(C)C)C(=O)N(C(C)=O)C1c1ccccc1 (centres undefined) the “activity change, negative = inhibition” value was -2.08%. In the case of CCCCc1nc2c(c3c1C[C@H](C)OC3)CN(C(=O)c1ccco1)CC2, the “activity change, negative = inhibition” value is reported as 12.9%. COC(=O)N[C@@H](c1cccc(F)c1)C(C(C)=O)C(=O)OC (some centres undefined) was tested, and the Potency was “inactive”.
% is scaled to controls: 0 for no effect and ±100 for the full control effect; potency is read from the fitted curve at half-maximal effect.
